Measured values: PubChem BioAssay AID1851 (National Center for Advancing Translational Sciences (NCATS), 2009)
The whole screen tested about 16,000 compounds, of which about 5,100 (32%) were called active. About 25% were inconclusive and are not listed. Some of the results follow. A number with no mark means an inactive call. The call rests on the fitted dose curve; in most records, active means well fitted curve in the direction sought with a large enough effect; inconclusive means small, poorly fitted or top-dose-only effect, or effect the other way; inactive means no such curve, though single readings can be large or run the other way.

target: Cytochrome P450 3A4 (Homo sapiens) (UniProt P08684); test: Cytochrome panel assay with activity outcomes; settings: recombinant CYP, pro-luciferin dealkylation, luminescence, p450-cyp3a4; series mostly up to 57.1 µM
Sequence (P08684 whole entry, looked up): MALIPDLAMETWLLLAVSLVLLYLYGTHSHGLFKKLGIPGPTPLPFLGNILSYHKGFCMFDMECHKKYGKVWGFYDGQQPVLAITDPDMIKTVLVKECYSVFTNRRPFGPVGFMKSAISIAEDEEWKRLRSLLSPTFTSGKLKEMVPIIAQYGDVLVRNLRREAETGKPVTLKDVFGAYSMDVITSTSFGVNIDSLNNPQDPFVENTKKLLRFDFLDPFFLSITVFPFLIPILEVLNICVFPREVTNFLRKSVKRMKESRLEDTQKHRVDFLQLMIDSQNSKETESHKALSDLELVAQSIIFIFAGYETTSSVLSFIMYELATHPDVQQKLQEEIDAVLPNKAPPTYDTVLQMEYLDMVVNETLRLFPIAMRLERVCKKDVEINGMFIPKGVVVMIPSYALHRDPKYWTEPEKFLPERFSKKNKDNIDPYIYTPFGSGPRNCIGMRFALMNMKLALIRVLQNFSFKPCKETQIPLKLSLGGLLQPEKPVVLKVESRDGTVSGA
On the % scale 0 is the no-effect control and ±100 the full control effect.

SMILES	AC50	activity, negative = inhibition
COc1cccc(-c2nccc(NCc3ccccc3)n2)c1	3.98 µM (active)	
Cc1ccc(-n2c3c(c(=O)[nH]c2=O)C(C(F)(F)F)(C(F)(F)F)NC(=O)N3)cc1		-3.33% [at 2.29 µM]
Cc1noc(C)c1-c1ccc2ncnc(NC3CCNCC3)c2c1	inactive	
C/C(=N\OC(=O)c1ccc(F)cc1)c1nccs1	inactive	
O=C(Oc1ccccc1)N1CCC2(CCCN(c3ccc(-c4ccccc4)cc3)C2)CC1	31.6 µM (active)	
Cc1cc(=O)[nH]c2c1c(C)nn2C1CCOC(C)(C)C1 (stereo not given)	inactive	
O=C(Nc1cccn2ncnc12)c1ccc(Cl)cc1Cl	inactive	
Cc1ccc(C(=O)N2C3C=CC(C3)C2(C(F)(F)F)C(F)(F)F)cc1 (stereo not given)	1.12 µM (active)	
Fc1ccc(-c2ccnc3nc(N4CCOCC4)nn23)cc1	inactive	
N=c1n(CCN2CCOCC2)c2ccccc2n1CC(=O)c1ccc(Cl)c(Cl)c1		11.5% [at 2.29 µM]
N#C/C(=C\N1CCNC1=S)C(=O)c1ccc2ccccc2c1		-26% [at 11.4 µM]
CC(C)CN1CCCC2(CCN(S(=O)(=O)c3ccccc3)CC2)C1	15.8 µM (active)	
CCC(C)NC(=O)Cn1cnc2sc(C)cc2c1=O (stereo not given)	inactive	
Cc1ccccc1-c1cncnc1NCCN1CCOCC1	1.58 µM (active)	
C=C(Br)CN(C)CC(=C)Br		-1.54% [at 11.4 µM]
O=C(N=NC(=O)c1ccc2c(O)n(C3CCCCC3)c(O)c2c1)c1cccnc1	11.2 µM (active)	
COC(=O)c1cc(=O)n(C2CC2)c(=NC2CC2)s1	inactive	
Cc1cccc(-c2nsc(SCC(=O)Nc3nccs3)n2)c1	3.55 µM (active)	
O=C(O)Cc1ccc(NC(=O)C2CCCCC2C(=O)O)cc1 (stereo not given)	inactive	
COc1ccc(NC(=O)COC(=O)Cn2c(C)nc3ccccc32)cc1OC		8.93% [at 2.29 µM]
CCC(=O)Nc1ccccc1C(=O)OCC(=O)c1ccccc1	inactive	
CCOC(=O)c1sc(NC(=O)CSc2nc(C)cc(C)n2)c(C#N)c1C	10 µM (active)	

SMILES	AC50	activity, negative = inhibition
N=C(N)SCCc1ccc(OCc2ccc([N+](=O)[O-])cc2)cc1	inactive	
COc1ccc2[nH]c3c(c2c1)CN(C)CC3	inactive	
Cc1ccc(C)c(NC(=O)Cn2nnc(C(=O)NCc3cccs3)c2N)c1	inactive	
N=C(N)c1ccc(N=Nc2c(O)ccc3c2[nH]c2ccccc23)cc1		-6.87% [at 11.4 µM]
COCCNc1ncncc1-c1c(C)noc1C	5.01 µM (active)	
N#CN(CC(N)=O)c1nc(N2CCCCC2)nc(N2CCCCC2)n1		-13.4% [at 11.4 µM]
COc1ccc(/C=C/C(=O)NCc2cn(C)nc2C)cc1COc1ccc(Br)cc1	3.16 µM (active)	
Cc1ccc(OCC(=O)NNC(=O)c2cc3ccccc3o2)cc1C	inactive	
COc1ccc(CCN(C(=O)C(F)(F)F)C(C(=O)NC2CCCC2)c2cccs2)cc1 (stereo not given)	3.55 µM (active)	
C(=N\N1CCN(C2c3ccccc3-c3ccccc32)CC1)/c1cccnc1	12.6 µM (active)	
CCn1c(CC(=O)Nc2ccc(C)cc2)nnc1SCC(=O)Nc1nc(C)cs1	7.94 µM (active)	
CCN(CC(=O)O)CC(=O)O		0.0109% [at 11.4 µM]
O=C1OC2CC3CC1CC(O)(C3)C2 (stereo not given)	inactive	
N#CCCn1cc(/C=N/O)c(-c2ccc(Cl)cc2)n1	12.6 µM (active)	
O=c1c(-c2ccccc2)nc2cnc(Oc3cccc(Cl)c3)nc2n1C1CC1	inactive	
CNC[C@@H](SC)c1ccc(O)c(O)c1		-6.87% [at 11.4 µM]
CCn1c(SCC(=O)N2CCOCC2)nc2oc3c(Cl)cc(Cl)cc3c(=O)c2c1=O	11.2 µM (active)	
CCOC(=O)Oc1c(OC)cc(C(=O)O[C@H]2C[C@H]3CN4CCc5c([nH]c6cc(OC)ccc56)[C@@H]4C[C@H]3[C@@H](C(=O)OC)[C@@H]2OC)cc1OC		-29.6% [at 25.6 µM]
O=c1ccc(NS(=O)(=O)c2ccccc2)cn1Cc1ccc(Cl)c(Cl)c1	6.31 µM (active)	
COc1cccc(-c2cncnc2NCCc2c[nH]c3ccc(OC)cc23)c1	0.501 µM (active)	
C[C@@](N)(Cc1c[nH]c2ccccc12)C(=O)O		-19.3% [at 11.4 µM]
O=C(O)[C@@H]1C[C@@H](C(=O)O)N1	inactive	

SMILES	AC50	activity, negative = inhibition
Cc1cc(C(=O)C(=O)NC(C)C)c(C)n1-c1ccc([N+](=O)[O-])cc1	inactive	
Fc1ccc(N2CCN(c3ccc4c(C(F)(F)F)cc(C(F)(F)F)nc4n3)CC2)cc1	10 µM (active)	
Cc1ccc(CNCC(O)(c2ccc(F)cc2)c2ccc(F)cc2)cc1	2.24 µM (active)	
Cc1ccc(C2Nc3ccccc3C(=O)N2Cc2ccco2)cc1 (stereo not given)	14.1 µM (active)	
COc1ccc(C2C(C#N)=C(N)OC3=C2C(=O)CC(C)(C)C3)c([N+](=O)[O-])c1OC (stereo not given)	5.01 µM (active)	
CC(CO)Nc1nc(SCc2ccccc2)nc2sc3c(c12)CCC3 (stereo not given)	14.1 µM (active)	
COC(=O)CCC(=O)Nc1cccc2ccccc12	inactive	
CC[C@]1(O)C[C@@H]2CN(CCc3c([nH]c4ccccc34)[C@](C(=O)OC)(c3cc4c(cc3OC)N(C)[C@H]3[C@](O)(C(=O)OC)[C@@H](C(=O)OC)[C@@]5(CC)C=CCN6CC[C@@]43[C@@H]65)C2)C1	15.8 µM (active)	
FC(F)(F)c1ccccc1-c1nc(NCc2cccs2)c2ccccc2n1	3.98 µM (active)	
O=C(O)CONC(=O)c1cc(OCC(F)(F)F)ccc1OCC(F)(F)F	inactive	
CN(C)c1ccc(-c2nc3n(n2)C(c2cccnc2)C2=C(CC(C)(C)CC2=O)N3)cc1 (stereo not given)	2.24 µM (active)	
N[C@@H](CSC(=O)c1ccccc1)C(=O)O		-4.21% [at 11.4 µM]
Cc1ncc2c(c1O)COP(=O)(O)OC2	inactive	
CCn1c2ccccc2c2cc(NC(=O)C(C)Oc3ccc(OC)cc3)ccc21 (stereo not given)	6.31 µM (active)	
O=C(CCS(=O)(=O)c1cccs1)N1CCN(c2ccc(F)cc2)CC1	12.6 µM (active)	
N=C(N)SCCSC(=N)N		-5.54% [at 11.4 µM]
O=C(c1cccc(F)c1)N1CCC2(CCN(Cc3ccccc3)CC2)CC1	inactive	
CCOC(=O)c1cc(-c2ccccc2)sc1NC(=S)Nc1cc(C)ccn1	2.82 µM (active)	
Cc1ccc(Oc2nn[nH]n2)cc1	inactive	
CC(C)C(O)(C(C)C)C(C)C		-4.9% [at 11.4 µM]
CCOc1cc(-c2noc(N)c2C#N)cc(OCC)c1OCC	0.2 µM (active)	
